# Records with an inconclusive call do not appear. Values without a mark were called inactive. The source made the active and inactive calls. Calls come from the whole dose curve; as a rule, active = well fitted activation curve with a large enough effect in the repeat runs; inconclusive = weak or mixed curves; inactive = no such curve, though single readings can be large or run the other way.
# Target: Nuclear receptor subfamily 1 group I member 3 (Homo sapiens) (UniProt Q14994)
# Test: qHTS assay to identify small molecule agonists of the constitutive androstane receptor (CAR) signaling pathway (AID 1224839); note: nearly all actives have a fitted effect of over 15% in size;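 for activation: HepG2 cells stably carrying human CAR and a CYP2B6 luciferase reporter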
# Conditions: HepG2 hCAR CYP2B6-luciferase, agonist mode, 24 h; series mostly up to 92.4 µM; activation: at the top concentration
# Text: National Center for Advancing Translational Sciences [NCATS] NIH Chemical Genomics Center [NCGC] U.S. Environmental Protection Agency [EPA] National Institutes of Environmental Health Sciences [NIEHS] National Toxicology Program [NTP] Assay overview: The constitutive androstane receptor (CAR) is a nuclear receptor which regulates multiple drug metabolizing enzymes (DMEs) and transporters. Activating CAR will generally increase the transcription and subsequent translation of CYP2B6 and CYP3A4. These two DMEs represent about 50% of the drug metabolizing potential in the body. […] Recently, there have also been studies performed indicating CARs role in energy metabolism and cancer therapy. Therefore, inducing CARs activity could have a potential effect on diabetes and cancer. Identifying environmental toxins and compounds which modulate CAR, through the use of the Tox21 10K compound collection, will be an important step in determining the toxicity and potential therapeutic effects these factors will have on the human body.
# Assay Protocol Summary: A double-stable (hCAR and CYP2B6-2.2kb) transfected cell line, derived from human hepatoma (HepG2) cells, was utilized for the duration of the quantitative high-throughput screens. The HepG2-CYP2B6-hCAR cells suspended in DMEM culture medium supplemented with 10% FBS, 5 ug/mL blasticidin, 0.5 mg/mL geneticin, 100 U/mL penicillin and 100 ug/mL streptomycin were dispensed at 2500 cells/4 uL/well in 1536-well white solid bottom plates using a Multidrop Combi. After the assay plates were incubated at 37 C/5% CO2 for 4 hrs, 23 nL of compounds at 15 concentrations (from 5-48 columns) or positive control (from 1 to 4 columns) were transferred to the assay plates using a Pintool station. One uL of PK11195, was added using a Flying Reagent Dispenser to generate a final concentration of 0.75 uM PK11195 inside each well. After a 24 hr incubation period at 37 C/5% CO2, four uL of ONE-Glo reagent was added into the assay plates using a Flying Reagent Dispenser. After a 30 min incubation period at room temperature, the luminescence intensity in the assay plates was measured using a ViewLux plate reader.
# % is set by controls: 0 for no effect and ±100 for the full control effect; potency is the fitted concentration of half-maximal effect.
# Chain of Nuclear receptor subfamily 1 group I member 3 (Homo sapiens) (Q14994 whole entry, looked up): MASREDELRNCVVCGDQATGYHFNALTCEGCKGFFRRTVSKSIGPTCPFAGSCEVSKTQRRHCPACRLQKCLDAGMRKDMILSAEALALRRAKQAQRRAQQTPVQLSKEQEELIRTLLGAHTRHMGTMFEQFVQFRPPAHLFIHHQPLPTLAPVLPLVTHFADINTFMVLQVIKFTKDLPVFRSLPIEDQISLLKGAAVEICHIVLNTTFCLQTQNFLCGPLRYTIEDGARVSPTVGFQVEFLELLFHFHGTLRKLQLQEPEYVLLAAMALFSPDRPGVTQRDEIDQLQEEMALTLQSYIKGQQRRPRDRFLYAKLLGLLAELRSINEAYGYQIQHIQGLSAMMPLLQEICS
Structure (SMILES),activation,Potency
CCCCCCCCOC(=O)CCCCCCCCC(=O)OCCCCCCCC,6.53%,
Cc1ccccc1C(=O)Nc1ccc(C(=O)N2CCCC(O)c3cc(Cl)ccc32)c(C)c1 (stereo not given),-3.24% [at 42.5 µM],
C[C@]12C(=O)OC(=O)[C@H]1[C@H]1C=C[C@@H]2C1,-0.406%,
OCCN1CCN(CCO)CC1,-1.36%,
CC(C)=CCC[C@](C)(O)[C@@H]1CC=C(C)CC1,-1.19%,
CC1=C(CC(=O)O)c2cc(F)ccc2/C1=C\c1ccc(S(C)(=O)=O)cc1,5.24% [at 42.5 µM],
CN1CCN(c2c(F)cc3c(=O)c(C(=O)O)cn4c3c2SCC4)CC1,-2.52% [at 42.5 µM],
CCCCNCCCC,-0.721%,
Cc1ccc([N+](=O)[O-])cc1Cl,-0.435%,
Cc1c(N)cccc1N,12.3%,
CN(C)C(=O)NC1(c2ccccc2)CCN(CCC[C@]2(c3ccc(Cl)c(Cl)c3)CCCN(C(=O)c3ccccc3)C2)CC1,-6.21% [at 19 µM],
CN1C(=O)CC(c2ccccc2)C1=O (stereo not given),-0.201% [at 42.5 µM],
O=c1[nH]c(=O)n([C@H]2C[C@H](O)[C@@H](CO)O2)cc1C(F)(F)F,-1.35% [at 42.5 µM],
CCCCCCCOC(=O)CCC,0.515%,
NC(=O)Cc1cccc(C(=O)c2ccccc2)c1N,5.4% [at 42.5 µM],
C=O,0.206%,
Cc1cc(NS(=O)(=O)c2ccc(N)cc2)nc(C)n1,,11.9 µM (active)
O=C1CCN(c2ccccc2)N1,9.74%,
O=C1N(c2ccccc2)c2ccccc2C1(Cc1ccncc1)Cc1ccncc1,-4.73% [at 42.5 µM],
Cc1ccc([N+](=O)[O-])c(N)c1,6.98%,

Structure (SMILES),activation,Potency
CCC(=O)c1ccc2c(c1)N(CCCN(C)C)c1ccccc1S2,-2.55% [at 42.5 µM],
COc1ccc(Nc2ccc(OC)cc2)cc1,,17.5 µM (active)
NC(=O)NS(=O)(=O)c1ccc(Cl)cc1,0.557% [at 42.5 µM],
CCCCC1CCC(=O)O1 (stereo not given),-1.41%,
O=C(CC(=O)C(F)(F)F)c1ccccc1,,55.3 µM (active)
CC(C)NC[C@@H](O)COc1cccc2ccccc12,-3.74% [at 42.5 µM],
FC(F)(F)c1ccccc1,0.362%,
CCN(CC)C(=O)N(CC)CC,0.983%,
O=C(O[C@@H](C(=O)O)[C@@H](OC(=O)c1ccccc1)C(=O)O)c1ccccc1,-0.931%,
CCCCN1C[C@H](O)[C@@H](O)[C@H](O)[C@H]1CO,-2.86% [at 42.5 µM],
FC(F)(F)C(Cl)(Cl)Cl,2.34%,
CCCCC(CC)COC(=O)COc1cc(Cl)c(Cl)cc1Cl (stereo not given),3.28%,
CCCNC(C)C(=O)Nc1c(C)csc1C(=O)OC (stereo not given),0.85% [at 42.5 µM],
O=C(O)CN(CCN(CC(=O)O)CC(=O)O)CCN(CC(=O)O)CC(=O)O,-1.04% [at 19 µM],
Oc1ccccc1C=NCc1ccccc1,-0.36% [at 42.5 µM],
C[C@@H](N)C(=O)O,-2.69% [at 42.5 µM],
CCCS(=O)c1ccc2nc(NC(=O)OC)[nH]c2c1 (stereo not given),11.6% [at 42.5 µM],
CCCN(CCC)C(=O)C(CCC(=O)O)NC(=O)c1ccccc1 (stereo not given),-2.29% [at 42.5 µM],
CCCCCCCCCC/C=C/C#N,0.613%,
O=c1[nH]cnc2c1ncn2[C@@H]1O[C@H](CO)[C@@H](O)[C@H]1O,0.0744% [at 42.5 µM],

# From PubChem BioAssay (Tox21)
